# Bioassay records deposited in PubChem BioAssay by several laboratories.
# sEH inh = soluble epoxide hydrolase (human) inhibition. P34913. recombinant human sEH enzymatic activity assay. inhibition, % at 2 µM. actives 0.34% (n = 91,000); in the data active means inhibition above about 80%
# CYP2C9 activ = CYP2C9 (human) activation | activation factor at 5 µM | actives 1.4% (n = 96,000) | recombinant CYP2C9, luciferin-H conversion, luminescence; active compounds read high; factor 1 = untreated enzyme, 0 = blocked;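 active means activation factor of 2 or more for CYP2C9 at a 5 µM dose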
# Target sequence (P11712 whole entry, looked up): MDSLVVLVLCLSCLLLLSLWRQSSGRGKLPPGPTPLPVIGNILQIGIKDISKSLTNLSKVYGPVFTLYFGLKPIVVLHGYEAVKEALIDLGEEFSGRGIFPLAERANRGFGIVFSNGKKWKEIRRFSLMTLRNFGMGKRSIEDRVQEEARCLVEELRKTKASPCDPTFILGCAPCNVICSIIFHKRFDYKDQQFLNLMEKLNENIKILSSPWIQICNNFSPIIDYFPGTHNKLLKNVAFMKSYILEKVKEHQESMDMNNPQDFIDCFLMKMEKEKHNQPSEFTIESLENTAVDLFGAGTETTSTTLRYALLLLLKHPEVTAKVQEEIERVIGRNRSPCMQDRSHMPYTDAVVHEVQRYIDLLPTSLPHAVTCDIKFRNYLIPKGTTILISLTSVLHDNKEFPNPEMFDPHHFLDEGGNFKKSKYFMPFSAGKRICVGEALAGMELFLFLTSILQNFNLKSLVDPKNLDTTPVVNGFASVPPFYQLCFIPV
# CYP2C19 act = cytochrome P450 2C19 (human) activation | recombinant CYP2C19, luciferin-H EGE luminescence; active compounds read high; 0 = fully inhibited enzyme, 1 = untreated enzyme | activation factor at 5 µM | 96,000 tested, under 10 active | AID 1025;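 active means activation factor of at least 2 at 5 µM in the primary screen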
# CYP2C19 inhib = blocks human cytochrome P450 2C19. P33261. actives 21% (n = 96,000). CYP2C19 Supersomes, luciferin-H EGE luminescence, 30 min. inhibition, % at 5 µM;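 active means CYP2C19 inhibition above a set limit at 5 µM in the primary screen, cut at about 50% in these data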
# CYP2C9 inhib = blocks human cytochrome P450 2C9 | P11712 | CYP2C9 Supersomes, luciferin-H conversion, luminescence | inhibition, % at 5 µM | actives 20% (n = 96,000);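 active means blocking of liver enzyme CYP2C9 beyond about 50% at 5 µM, limit read from the data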
# sEH act = soluble epoxide hydrolase (human) activation; actives 0.04% (n = 91,000); AID 717; P34913; purified human sEH enzymatic activity, activator screen; activation, % at 2 µM; in the data active means activation above about 37%
# Hits are given with their value; . = inactive; / = no result given. An excerpt weighted towards active compounds, which were near 27% of everything screened.
SMILES,sEH inh,CYP2C9 activ,CYP2C19 act,CYP2C19 inhib,CYP2C9 inhib,sEH act
CCN(C(=O)C1CCN(S(=O)(=O)c2ccc3c(c2)oc(=O)n3C)CC1)c1cccc(C)c1,.,.,.,.,.,.
Cc1ccc2c(c1)CCCN2C(=O)c1cc2ccccc2oc1=O,.,2.8,.,.,.,.
CCOc1ccc(NC(=O)C2CC(=O)N(CC)C(=Nc3ccc4c(c3)OCO4)S2)cc1 (stereo not given),.,.,.,.,.,.
CC1(C)Oc2ccc(NC(=O)C3COc4ccccc4O3)cc2O1 (stereo not given),.,.,.,93.0,75.6,.
CCOc1ccc(S(=O)(=O)Nc2ccc3c(c2)OCO3)c2cccnc12,.,.,.,82,.,.
Nc1nc(OCC(F)(F)F)cc(Oc2ccccc2F)n1,/,.,.,59,.,/
CS(=O)(=O)Nc1ccccc1C(=O)c1ccccc1,.,.,.,61,.,.
COc1cc(C(=O)Nc2nnc(-c3sccc3C)s2)cc(OC)c1OC,.,.,.,.,.,.
CCOc1ccccc1N1CC(C(=O)N2CCc3ccccc3C2)CC1=O (stereo not given),.,.,.,.,.,.
COC(=O)C(CCSC)NC(=O)c1cccc([N+](=O)[O-])c1 (stereo not given),.,.,.,.,.,.
Cc1[nH]n(-c2ccccc2)c(=O)c1Sc1ccc(Cl)cc1,.,.,.,52,86,.
CCCc1nc2ccc(NC(=O)NCCC(=O)OCC)cc2c(=O)n1Cc1cccc(Cl)c1,.,.,.,.,.,.
Cc1ccc(SCC(=O)Nc2ccccc2C(=O)O)cc1,.,.,.,.,85,.
CC1Cc2nc(SCC(=O)NCCc3ccccc3)n(C)c(=O)c2S1 (stereo not given),.,/,/,/,/,.
Cc1cc(C)nc(N2CCCC(C(=O)NCCc3cccc(F)c3)C2)n1 (stereo not given),/,.,.,.,.,/
CCOC(=O)C1CCCN(c2ncnc3c2oc2ccccc23)C1 (stereo not given),.,.,.,69,.,.
Cc1cc(-c2cccc([N+](=O)[O-])c2)nc2ccc3ccccc3c12,.,.,.,.,.,.
CC(=O)c1ccc(NC(=O)C2CCC(C)NC2=O)cc1 (stereo not given),.,.,.,.,.,.
CCOc1ccc(N(CC(=O)NCCCOC)S(C)(=O)=O)cc1,/,.,.,.,.,/
CCc1ccccc1N(CC(=O)N1CCN(c2ccccc2)CC1)S(C)(=O)=O,.,.,.,.,.,.
CCN(CC)S(=O)(=O)c1ccc(C(=O)Nc2c3c(nn2C(C)(C)C)CS(=O)(=O)C3)cc1,.,.,.,.,76,.
CC(=O)N1CN(S(=O)(=O)c2ccc(C)cc2)CC1C (stereo not given),.,.,.,.,.,.
CCn1c(-c2cc(-c3cc(OC)ccc3OC)nc3ccccc23)n[nH]c1=S,.,.,.,88,97,.
CN1CCC(OC(=O)C23CCC(C)(C(=O)O2)C3(C)C)CC1 (stereo not given),.,.,.,.,.,.
Cc1cccc(N=C2Sc3nc4c(C)c(C)ccc4cc3CN2CCN2CCOCC2)c1,.,.,.,.,.,.
SMILES,sEH inh,CYP2C9 activ,CYP2C19 act,CYP2C19 inhib,CYP2C9 inhib,sEH act
CCC(=O)N1CCc2cc(S(=O)(=O)N3CCN(c4ccccn4)CC3)ccc21,.,.,.,.,.,.
Cc1cc(C)n(C(C[N+](=O)[O-])c2ccc(Cl)cc2)n1 (stereo not given),.,.,.,76.2,58.5,.
Cc1ccc(NC(=O)c2cc(N3C(=O)C4CC=CCC4C3=O)ccc2N2CCCCC2)cc1 (stereo not given),.,.,.,.,.,.
Cc1nc(SCC(=O)N(C)C2CCCCC2)[nH]c(=O)c1Cc1ccccc1,.,.,.,60,69,.
COc1ccc(OC)c(NC(=O)C2CC(C)=C(C)CC2C(=O)O)c1 (stereo not given),.,.,.,.,61,.
CN(C)S(=O)(=O)N1CCN(S(=O)(=O)N(C)C)CC1,.,.,.,.,.,.
CC(C(=O)NC1CCCc2ccccc21)N1CCN(Cc2ccc3c(c2)OCO3)CC1 (stereo not given),.,.,.,.,.,.
N#CC1=C(N)Oc2ccccc2C12C(=O)Nc1n[nH]c(-c3ccccc3)c12 (stereo not given),.,.,.,.,54.2,.
CC1CN(Cc2cc(=O)[nH]c(C(C)C)n2)CC(C)O1 (stereo not given),.,.,.,.,.,.
Nc1ccc(N2CCN(C(=O)c3cccs3)CC2)cc1,.,.,.,97.3,70.7,.
O=C(c1ccccc1)N1CCN(Cc2c[nH]c3ccccc23)CC1,.,.,.,64.8,.,.
COc1cccc(CN(C(=O)c2ccco2)C(C(=O)NC2CCCC2)c2cccnc2)c1 (stereo not given),.,.,.,.,.,.
O=C(c1ccc(F)cc1)C1CCN(C(=O)c2ccncc2)CC1,.,.,.,97.6,96.6,.
Fc1ccc(CSc2nncn2NC/C=C/c2ccccc2)cc1,.,.,.,69,.,.
COc1ccccc1OC(C)C(=O)Nc1nc(-c2ccc(S(=O)(=O)N3CCOCC3)cc2)cs1 (stereo not given),.,.,.,.,93,.
O=C(Cc1cccs1)N(Cc1ccco1)C1(C(=O)NC2CCCC2)CCCCC1,/,.,.,.,60,/
O=C(NC1CCCCC1)c1nc2c(nnn2Cc2ccccc2Cl)c(=O)[nH]1,.,/,/,/,/,.
COc1ccc(NC(=O)/C(=C\c2cc(OC)c(OC)cc2[N+](=O)[O-])NC(=O)c2ccccc2)cc1,.,.,.,.,.,.
O=C(CC(=O)N1CCN(c2ccccn2)CC1)Nc1ccc2nc3n(c(=O)c2c1)CCCCC3,.,.,.,.,78,.
O=S(=O)(NC1CCCCC1)c1ccc(-c2csnn2)s1,.,.,.,100,61,.
CC(C)=C1C2CCC1C1C(=O)N(c3nc(-c4ccc(F)cc4)c(C)s3)C(=O)C21 (stereo not given),.,.,.,.,.,.
O=C(Nc1cccnc1)c1cc(-c2cccs2)on1,.,.,.,.,.,.
CCSc1nc2ccccc2n1CC(N)=O,.,/,/,/,/,.
Cc1nn(C)c(Cl)c1NC(=O)OCc1ccc(F)cc1,.,.,.,.,.,.
Cc1nc2sc(C(c3cccs3)N3CCN(c4ccccc4)CC3)c(O)n2n1 (stereo not given),/,.,.,.,.,/
SMILES,sEH inh,CYP2C9 activ,CYP2C19 act,CYP2C19 inhib,CYP2C9 inhib,sEH act
O=C(COC(=O)[C@H](Cc1c[nH]c2ccccc12)NC(=O)c1ccc(Cl)cc1)Nc1ccc2c(c1)OCO2,.,.,.,.,98,.
CCC(C)(C)n1nnnc1C(c1ccccc1)N1CCN(C2CCCC2)CC1 (stereo not given),.,/,/,/,/,.
Cc1ccc(C)c(CN2C(=O)C3(OCCCO3)c3ccccc32)c1,.,.,.,52.4,71.8,.
COc1ccc(-c2c3c(=O)n(C)c(=O)n(C)c3cn2C2CCCCC2)cc1,.,.,.,70,77,.
O=C(O)C1NCCc2ccccc21 (stereo not given),.,.,.,.,74.0,.
COC(=O)c1ccc(CSc2ccc3nnc(-c4cccc(F)c4)n3n2)o1,.,.,.,.,83,.
